Calls of active or inactive are those of the source.
What was measured:
[1] = small molecules captured by biotinylated probe aFSTL3 – biochemical, small-molecule microarray, fluorescence 635/667, stem cell growth factor project, primary screen (AID 1064); settings: higher = more signal;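 note: measures binding of the biotinylated anti-FSTL3 antibody to printed compounds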
[2] = binders from COS7 lysate, DM2A8 probe, primary screen, torsin A project, cell lysate, small-molecule microarray, fluorescence 635/667 (AID 1065); settings: higher = more signal, COS7 lysate expressing mutant human TOR1A
[3] = small molecules captured by biotinylated probe aFGF2 – biochemical, small-molecule microarray, fluorescence 635/667, stem cell growth factor project, primary screen (AID 1067); settings: higher = more signal;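 note: measures binding of biotinylated aFGF2 protein to printed compounds on slides; z-score merges feature fluorescence and signal-to-noise across triplicate slides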
[4] = small molecules captured by biotinylated probe aFGF10 – biochemical, small-molecule microarray, fluorescence 635/667, stem cell growth factor project, primary screen (AID 1071); settings: higher = more signal;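 note: score merges 667 nm spot intensity and signal to noise from triplicate slides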
[5] = target: Neurogenic locus notch homolog protein 2 (Homo sapiens) (UniProt Q04721); experiment: small molecules binding Notch2 protein – biochemical, small-molecule microarray, 635 nm fluorescence, stem cell growth factors, primary screen (AID 1073); settings: higher = more signal
Sequence of Neurogenic locus notch homolog protein 2 (Homo sapiens) (Q04721 whole entry, looked up, canonical isoform): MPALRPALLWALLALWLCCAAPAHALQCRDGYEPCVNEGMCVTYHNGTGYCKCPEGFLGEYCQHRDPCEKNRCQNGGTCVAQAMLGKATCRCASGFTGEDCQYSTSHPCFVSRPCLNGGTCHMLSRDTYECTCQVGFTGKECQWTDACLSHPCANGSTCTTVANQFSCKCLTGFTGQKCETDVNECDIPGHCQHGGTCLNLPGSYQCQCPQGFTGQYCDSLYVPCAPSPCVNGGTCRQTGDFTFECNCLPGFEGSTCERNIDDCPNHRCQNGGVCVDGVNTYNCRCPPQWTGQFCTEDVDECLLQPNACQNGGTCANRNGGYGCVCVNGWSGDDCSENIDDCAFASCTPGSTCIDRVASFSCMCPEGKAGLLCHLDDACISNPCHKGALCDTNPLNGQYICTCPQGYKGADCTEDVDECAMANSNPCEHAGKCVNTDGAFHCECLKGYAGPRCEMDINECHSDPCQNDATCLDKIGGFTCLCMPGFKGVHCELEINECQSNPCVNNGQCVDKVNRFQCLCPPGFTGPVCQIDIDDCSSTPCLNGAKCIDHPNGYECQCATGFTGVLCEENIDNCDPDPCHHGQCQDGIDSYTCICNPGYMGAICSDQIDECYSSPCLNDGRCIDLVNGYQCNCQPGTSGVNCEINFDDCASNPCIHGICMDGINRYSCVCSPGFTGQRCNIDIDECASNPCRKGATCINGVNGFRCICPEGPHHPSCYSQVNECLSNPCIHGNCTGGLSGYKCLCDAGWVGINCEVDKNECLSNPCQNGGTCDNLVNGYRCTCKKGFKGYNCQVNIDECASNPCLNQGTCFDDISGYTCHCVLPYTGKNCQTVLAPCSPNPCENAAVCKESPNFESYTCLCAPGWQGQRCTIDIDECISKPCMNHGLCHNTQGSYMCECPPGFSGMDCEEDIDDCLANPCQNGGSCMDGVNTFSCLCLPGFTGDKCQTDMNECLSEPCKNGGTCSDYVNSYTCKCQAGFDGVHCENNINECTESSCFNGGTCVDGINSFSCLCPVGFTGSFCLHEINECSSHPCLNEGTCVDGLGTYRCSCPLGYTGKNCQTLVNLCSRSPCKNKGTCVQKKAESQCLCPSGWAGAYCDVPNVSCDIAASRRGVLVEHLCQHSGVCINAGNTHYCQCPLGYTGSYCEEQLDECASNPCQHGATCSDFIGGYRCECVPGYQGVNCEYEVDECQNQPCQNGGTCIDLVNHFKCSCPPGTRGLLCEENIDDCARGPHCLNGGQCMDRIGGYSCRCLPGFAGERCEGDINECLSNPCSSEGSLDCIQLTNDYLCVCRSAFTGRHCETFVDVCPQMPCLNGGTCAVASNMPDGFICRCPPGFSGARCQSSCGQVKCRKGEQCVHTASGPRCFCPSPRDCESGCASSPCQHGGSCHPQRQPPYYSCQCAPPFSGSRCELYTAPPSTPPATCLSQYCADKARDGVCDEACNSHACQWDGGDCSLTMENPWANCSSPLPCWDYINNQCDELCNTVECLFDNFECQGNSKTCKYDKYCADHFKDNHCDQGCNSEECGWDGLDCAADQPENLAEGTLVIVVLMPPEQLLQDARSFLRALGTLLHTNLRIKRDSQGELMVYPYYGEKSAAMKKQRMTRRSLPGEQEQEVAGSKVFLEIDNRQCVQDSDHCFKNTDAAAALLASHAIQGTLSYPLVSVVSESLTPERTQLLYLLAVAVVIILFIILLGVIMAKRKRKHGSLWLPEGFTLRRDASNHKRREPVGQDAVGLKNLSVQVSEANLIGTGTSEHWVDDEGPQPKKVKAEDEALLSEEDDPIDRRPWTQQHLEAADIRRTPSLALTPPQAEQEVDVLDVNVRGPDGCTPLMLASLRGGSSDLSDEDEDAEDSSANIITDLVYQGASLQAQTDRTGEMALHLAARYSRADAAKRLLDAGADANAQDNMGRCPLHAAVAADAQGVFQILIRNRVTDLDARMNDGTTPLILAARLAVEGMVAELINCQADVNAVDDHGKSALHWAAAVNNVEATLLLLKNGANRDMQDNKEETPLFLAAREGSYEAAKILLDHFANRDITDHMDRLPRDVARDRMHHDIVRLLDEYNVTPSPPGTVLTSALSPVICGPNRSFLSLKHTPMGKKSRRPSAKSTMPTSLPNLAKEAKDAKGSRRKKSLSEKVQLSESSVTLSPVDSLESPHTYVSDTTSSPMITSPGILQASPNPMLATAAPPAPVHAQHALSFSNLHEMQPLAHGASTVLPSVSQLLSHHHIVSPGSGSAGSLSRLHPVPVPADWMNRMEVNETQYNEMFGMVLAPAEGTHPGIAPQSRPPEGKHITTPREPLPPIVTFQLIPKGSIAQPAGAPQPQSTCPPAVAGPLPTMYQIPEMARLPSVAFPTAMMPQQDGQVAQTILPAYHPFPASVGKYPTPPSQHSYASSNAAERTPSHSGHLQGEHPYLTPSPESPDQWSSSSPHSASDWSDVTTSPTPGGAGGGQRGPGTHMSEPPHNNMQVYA

[6] = target: Pro-neuregulin-1, membrane-bound isoform (Homo sapiens) (UniProt Q02297); experiment: small molecules binding neuregulin-1 protein – biochemical, small-molecule microarray, fluorescence 635/667, psychiatric disease protein project, primary screen (AID 1075); settings: NRG1 binding, 635 nm fluorescence, higher = more signal;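 note: score combines 667 nm spot fluorescence with signal to noise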
Sequence of Pro-neuregulin-1, membrane-bound isoform (Homo sapiens) (Q02297 whole entry, looked up, the tested form may be a part, canonical isoform): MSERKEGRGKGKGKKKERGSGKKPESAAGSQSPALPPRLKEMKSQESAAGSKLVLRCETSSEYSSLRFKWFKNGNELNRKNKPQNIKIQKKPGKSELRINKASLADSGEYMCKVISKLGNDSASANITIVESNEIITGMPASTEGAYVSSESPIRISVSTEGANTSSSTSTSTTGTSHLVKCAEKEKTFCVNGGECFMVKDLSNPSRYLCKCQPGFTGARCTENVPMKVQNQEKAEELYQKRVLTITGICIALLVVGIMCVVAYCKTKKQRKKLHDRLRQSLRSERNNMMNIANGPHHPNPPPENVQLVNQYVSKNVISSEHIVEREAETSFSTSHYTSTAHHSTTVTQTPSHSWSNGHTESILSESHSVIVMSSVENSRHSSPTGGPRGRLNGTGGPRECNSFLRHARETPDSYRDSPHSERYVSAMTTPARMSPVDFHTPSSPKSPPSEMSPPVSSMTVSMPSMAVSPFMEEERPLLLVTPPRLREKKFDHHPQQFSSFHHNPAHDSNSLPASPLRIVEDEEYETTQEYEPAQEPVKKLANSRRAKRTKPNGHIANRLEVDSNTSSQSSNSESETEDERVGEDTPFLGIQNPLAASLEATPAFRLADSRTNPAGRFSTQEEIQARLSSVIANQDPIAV

[7] = tested on: Neuregulin-1 EGF-like domain; experiment: small molecules binding NRG1 EGF domain – biochemical, small-molecule microarray, 635 nm fluorescence, primary screen (AID 1081); settings: higher = more signal;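 note: binding of the protein to compounds printed on small-molecule microarray slides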
[8] = FRG1 expression reporter modulators in myotubes – cell-based, C2C12 myotubes, firefly/Renilla luciferase, luminescence, FRG1 inhibition for FSHD, primary screen (AID 1084); settings: FRG1 promoter luciferase, higher = more signal, called active from +8 up or from −8 down
[9] = small molecules captured by biotinylated probe aFST – biochemical, small-molecule microarray, fluorescence 635/667, stem cell growth factor project, primary screen (AID 1086); settings: higher = more signal;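 note: score merges 667 nm fluorescence with signal-to-noise of each printed compound spot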
[10] = binders of probe aHhip on microarray, primary screen, stem cell growth factor project, biochemical, small-molecule microarray, fluorescence 635/667 (AID 1087); settings: higher = more signal;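 note: score merges spot fluorescence at 667nm with spot signal to noise ratio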

Compound | composite z-score [1] | composite z-score [2] | composite z-score [3] | composite z-score [4] | composite z-score [5] | composite z-score [6] | composite z-score [7] | z-score [8] | composite z-score [9] | composite z-score [10]
COc1cccc([C@H]2Oc3ccc(OC)cc3C(=NOCC[C@@H]3C=C[C@H](OC(C)=O)[C@@H](COC(C)=O)O3)[C@@H]2O)c1 | -0.478 | 0.459 | -0.017 | 0.577 | 0.895 | 1.28 | 0.773 | 1.52 (inactive) | 0.366 | -0.21
OC[C@H]1O[C@H](C#Cc2ccccc2)C=C[C@@H]1O | -0.406 | -0.437 | -0.0732 | 0.325 | 0.322 | 0.0659 | 0.0463 | -0.999 (inactive) | 0.101 | 0.107
CSCC[C@@H]1NC(=O)CC=C[C@@H](C)COC(=O)[C@H](C)COC1=O | -1.1 | 2.81 | -0.355 | -1.11 | -0.979 | -1.94 | -0.169 | -1.13 (inactive) | -0.242 | 0.487
O=C1[C@H]2CCn3c(=O)n(Cc4cc5c(cc4Cl)OCO5)c(=O)n3[C@H]2[C@H](O)[C@@H]2O[C@H]12 | 1.24 | -0.0222 | -0.162 | -0.244 | -0.382 | -0.156 | 0.801 | -0.162 (inactive) | -0.332 | 0.0156
COc1ccc2c(c1)O[C@@H](c1cccc(C(F)(F)F)c1)[C@H](O)C2=O | -0.609 | -0.184 | -0.131 | 0.452 | 0.242 | 0.0761 | 0.4 | -0.682 (inactive) | 0.0335 | -0.236
CCOC(=O)[C@H](CC(C)C)NC(=O)CCC1CC(OC(=O)NCc2ccc3c(c2)OCO3)CC2(CCCC(COC(=O)NCCc3ccccc3OC)O2)O1 (stereo not given in full) | -0.693 | 0.309 | -0.085 | 0.554 | 1.26 | 0.53 | 0.978 | 1.01 (inactive) | 0.14 | -0.15
COC(=O)C1=C(C)N(Cc2ccccc2)C2=C3C(=O)OCC[C@@H]3[C@@](O)(C(=O)OC)C(=O)N2[C@@H]1c1ccccc1 | -0.69 | -0.0402 | -0.118 | 0.495 | 0.346 | -0.143 | 0.0271 | 0.245 (inactive) | -0.0464 | 0.0139
CCN1C(=O)[C@H]2[C@H]3[C@H](O)[C@H](O)CC(=NOC[C@@H](O)[C@H]4O[C@@H]5OC(C)(C)O[C@@H]5[C@H]4O)[C@@H]3CC[C@H]2C1=O | -0.635 | -0.112 | -0.173 | 0.242 | 0.352 | 0.12 | -0.0114 | -0.116 (inactive) | 0.156 | -0.291
CC(CCN1CCCc2nc(C)c(C)cc21)=NO[C@@H](C)c1cn([C@H](CO)Cc2ccccc2)nn1 | -0.102 | 0.417 | -0.0257 | 0.389 | 0.414 | -0.19 | 0.28 | -0.0338 (inactive) | 0.4 | -0.277
C[C@@H]1C=CCC(=O)OC[C@H](C)C(=O)N[C@@H](Cc2ccccc2)C(=O)OC1 | -0.553 | 1.31 | -0.245 | 0.294 | 0.443 | -0.302 | 0.422 | -0.514 (inactive) | 0.0347 | 0.605
C[C@@H]1CC[C@H]2C(=O)O[C@@H](CN=[N+]=[N-])CN2[C@H]1c1ccc(Br)cc1 | -0.264 | -0.021 | -0.085 | 0.361 | 0.271 | 0.486 | 0.786 | -1.46 (inactive) | 0.0048 | -0.199
CC(C)(C)N1C(=O)[C@H]2[C@@H]3C(=CC[C@H]2C1=O)C(=O)[C@H]1O[C@H]1[C@H]3O | -0.293 | 1.62 | -0.226 | 0.25 | -0.573 | -0.261 | 0.17 | 9.15 (active) | -0.546 | 0.0024
CCN1C(=O)[C@H]2[C@H]3[C@H](O)[C@H](O)CC(=NOCC[C@@H]4C=C[C@H](OC(C)=O)[C@@H](COC(C)=O)O4)[C@@H]3CC[C@H]2C1=O | -0.298 | 0.198 | -0.0085 | 0.547 | 0.522 | 0.0776 | 0.314 | 0.511 (inactive) | 0.186 | 0.259
CON=C[C@@H](OC)[C@H](C)C=CCC(=O)OC | -0.447 | 0.0818 | -0.191 | 0.172 | -0.0904 | -0.513 | -0.499 | -0.0681 (inactive) | 0.272 | 0.0401
CO[C@H]1COC(=O)CC=C[C@@H](C)COC(=O)[C@H]2CCCN2C(=O)CC=C[C@H]1C | -0.867 | 2.36 | -0.147 | -0.103 | -0.315 | -0.278 | 1.06 | -0.352 (inactive) | 0.0653 | 0.445
O=C1C2=CC[C@H]3C(=O)N(Cc4ccccc4)C(=O)[C@H]3[C@H]2[C@H](O)[C@@H]2O[C@H]12 | -0.291 | -0.339 | -0.132 | 0.011 | 0.0297 | -0.0087 | 0.281 | 6.64 (inactive) | -0.351 | 0.176
COc1ccc(COC(=O)NN=C2C[C@@H](O)[C@@H](O)[C@@H]3[C@@H]4C(=O)N([C@@H](C)c5ccccc5)C(=O)[C@@H]4CC[C@@H]23)cc1 | -0.513 | 0.419 | -0.114 | 0.042 | 0.199 | 0.0605 | -0.38 | 0.497 (inactive) | 0.275 | -0.0994

Compound | composite z-score [1] | composite z-score [2] | composite z-score [3] | composite z-score [4] | composite z-score [5] | composite z-score [6] | composite z-score [7] | z-score [8] | composite z-score [9] | composite z-score [10]
CC(CCC(=O)OC[C@H]1O[C@H](C#Cc2ccccc2)C=C[C@@H]1Oc1ccc(C)cc1)=NO[C@H](C)c1cn([C@@H]2COC[C@H]2O)nn1 | -0.484 | 0.522 | -0.148 | 0.0898 | -0.31 | -0.0103 | 0.452 | -1.03 (inactive) | -0.0115 | -0.134
CO[C@@H]1C=CCC(=O)N[C@@H](C)C(=O)OC[C@@H](NS(=O)(=O)c2ccc(C)cc2)[C@H](C)C=CCC(=O)OC[C@H]1C | -0.296 | 0.43 | -0.238 | 0.199 | -0.765 | -0.589 | -0.919 | -1.04 (inactive) | -0.0849 | 0.21
C#CCCCON=C1C[C@@H](O)[C@@H](O)[C@@H]2[C@@H]3C(=O)N([C@@H](C)c4ccccc4)C(=O)[C@@H]3CC[C@@H]12 | -0.0065 | -0.318 | -0.17 | -0.46 | -0.351 | -0.191 | -0.934 | 0.0665 (inactive) | -0.069 | -0.267
CCOC(=O)CCN1C(=O)[C@H]2[C@H]3[C@H](O)[C@H](O)CC(=NOCC=C(C)CCC=C(C)C)[C@H]3CC[C@H]2C1=O | -0.137 | 0.757 | -0.0734 | -0.274 | 0.762 | -0.601 | -1.74 | -0.815 (inactive) | 0.752 | 0.0722
CC(=O)OC[C@H]1O[C@H](CCON=C(C)CCN2CCCc3nc(C)c(C)cc32)C=C[C@@H]1OC(C)=O | -0.293 | 0.704 | -0.0454 | 0.72 | 1.19 | 0.237 | 1.1 | 0.523 (inactive) | 0.522 | 0.0722
CC(CCN1CCCc2nc(C)c(C)cc21)=NO[C@H](C)c1cn([C@@H]2COC[C@H]2O)nn1 | -0.396 | 1.37 | -0.0788 | 0.359 | 0.6 | 0.0261 | 1.17 | 0.59 (inactive) | 0.3 | -0.195
CC(C)=CCCC(C)=CCON=C1C[C@@H](O)[C@@H](O)[C@@H]2[C@@H]3C(=O)N(C4CCCCC4)C(=O)[C@@H]3CC[C@H]12 | -0.317 | 0.396 | -0.0725 | 0.548 | 0.535 | 0.475 | 0.255 | 0.0864 (inactive) | 0.53 | 0.408
C[C@H]1CC[C@@H](C(=O)O)N[C@@H]1c1cccc(N2CCCC2=O)c1 | -0.304 | 0.141 | -0.145 | 0.22 | 0.408 | -0.153 | 0.17 | 0.304 (inactive) | 0.149 | 0.107
CC(CCC(=O)OC[C@H]1O[C@H](C#Cc2ccccc2)C=C[C@@H]1Oc1ccc(C)cc1)=NOC(C)CN1CCCCc2nc(C)c(C)cc21 (stereo not given in full) | -0.172 | -0.116 | -0.211 | -0.12 | -0.565 | 0.904 | -0.491 | 0.49 (inactive) | -0.697 | -0.143
CCOC(=O)[C@H](CC(C)C)NC(=O)CCC1CC(OC(=O)NCc2ccc3c(c2)OCO3)CC2(CCCC(COC(=O)NCCOC)O2)O1 (stereo not given in full) | -0.412 | -0.224 | -0.0785 | 0.197 | 0.805 | -0.0383 | 1.07 | 0.619 (inactive) | 0.0301 | 0.0826
CCOC(=O)[C@H](Cc1ccccc1)NC(=O)CCC1CC(OC(=O)NCc2ccc3c(c2)OCO3)CC2(CCCC(COC(=O)NCCc3ccc(Cl)cc3)O2)O1 (stereo not given in full) | -0.415 | 0.388 | -0.114 | 0.351 | 0.832 | 0.107 | 0.918 | -0.327 (inactive) | -0.18 | -0.0994
CON=C(C)CCN1CCCCc2nc(C)c(C)cc21 | 0.367 | 1.01 | 0.0121 | 0.241 | 0.133 | 0.525 | 0.93 | 0.997 (inactive) | 0.437 | -0.0296
O=C1[C@H]2CCn3c(=O)n(-c4ccccc4)c(=O)n3[C@H]2[C@H](O)[C@@H]2O[C@H]12 | -0.561 | -0.0619 | -0.0667 | 0.328 | 0.164 | 1.63 | -0.125 | -0.217 (inactive) | -0.0545 | -0.305
C=C(C)C(=O)OC[C@H]1CN2[C@@H](CC[C@@H](C)[C@@H]2c2ccc(Br)cc2)C(=O)O1 | -0.223 | 0.123 | -0.166 | 0.113 | -0.283 | 0.199 | 0.0297 | 0.402 (inactive) | -0.155 | -0.0618
COC(=O)CC=C[C@@H](C)[C@@H](C=NOC[C@@H](O)[C@H]1O[C@@H]2OC(C)(C)O[C@@H]2[C@H]1O)OC | 0.354 | 0.937 | -0.0996 | 0.197 | 0.427 | -0.0348 | 0.205 | 0.195 (inactive) | -0.456 | 0.221
CC(CCN1CCc2nc(-c3ccccc3)c(-c3ccccc3)cc2C1)=NO[C@@H](C)c1cc(-c2c(C)cc(C)cc2C)no1 | 0.037 | 0.0468 | -0.14 | 0.155 | -0.846 | 0.129 | 0.55 | 0.687 (inactive) | 0.0035 | -0.13
O=C1C2=CC[C@H]3C(=O)N(c4ccc(F)cc4F)C(=O)[C@H]3[C@H]2[C@H](O)[C@@H]2O[C@H]12 | -0.598 | 0.45 | -0.116 | 0.37 | 0.291 | -0.0808 | 0.0508 | 0.264 (inactive) | 1.14 | -0.0994

— PubChem BioAssay
